{"source": "PubChem BioAssay (NCATS)", "key": {"[1]": {"target": "N-terminal Xaa-Pro-Lys N-methyltransferase 1 (Homo sapiens) (UniProt Q9BV86)", "sequence (Q9BV86 whole entry, looked up)": "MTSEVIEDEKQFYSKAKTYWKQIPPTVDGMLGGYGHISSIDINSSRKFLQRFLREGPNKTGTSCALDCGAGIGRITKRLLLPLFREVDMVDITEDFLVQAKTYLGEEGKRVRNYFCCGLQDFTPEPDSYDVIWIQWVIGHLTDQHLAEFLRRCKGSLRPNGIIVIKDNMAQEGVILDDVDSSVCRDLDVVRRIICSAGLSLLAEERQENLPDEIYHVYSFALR", "assay": "Confirmatory qHTS for Inhibitors of N-terminal methyltransferase 1 (NTMT1): MTaseGlo Assay (AID 1645874); further: nearly all actives have a fitted effect of over 65% in size; further: potency means the concentration at half of the fitted maximal effect;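 on activity change, negative = inhibition: luminescence from SAH made as NTMT1 methylates SPKRIA peptide using SAM; 0% = DMSO control and -100% = no-enzyme control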", "settings": "NTMT1 enzyme, MTase-Glo SAH luminescence; series mostly up to 100 µM", "procedure,_shortened": "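Luminescent MTase-Glo read-out of SAH. 125 nM NTMT1, 100 uM SAM, 1 uM SPKRIA substrate, 30 min RT reaction after 15 min compound preincubation. Normalized to no-enzyme and DMSO controls; Hill fit.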"}, "[2]": {"assay": "Primary qHTS for inhibitors of nuclear receptor binding SET domain protein 2 (NSD2) in an isogenic RCH-ACV NSD2 p.E1099K mutant (9B) (AID 1645876); further: nearly all actives have a fitted effect of over 70% in size; further: potency means the concentration at half of the fitted maximal effect; on activity change, negative = viability loss: on the % scale 0 is the no-effect control and ±100 the full control effect", "settings": "RCH-ACV NSD2 E1099K (9B) viability, CellTiter-Glo, 72 h; series mostly up to 44.9 µM"}, "[3]": {"target": "Cytochrome P450 2C9 (Homo sapiens) (UniProt P11712)", "sequence (P11712 whole entry, looked up)": "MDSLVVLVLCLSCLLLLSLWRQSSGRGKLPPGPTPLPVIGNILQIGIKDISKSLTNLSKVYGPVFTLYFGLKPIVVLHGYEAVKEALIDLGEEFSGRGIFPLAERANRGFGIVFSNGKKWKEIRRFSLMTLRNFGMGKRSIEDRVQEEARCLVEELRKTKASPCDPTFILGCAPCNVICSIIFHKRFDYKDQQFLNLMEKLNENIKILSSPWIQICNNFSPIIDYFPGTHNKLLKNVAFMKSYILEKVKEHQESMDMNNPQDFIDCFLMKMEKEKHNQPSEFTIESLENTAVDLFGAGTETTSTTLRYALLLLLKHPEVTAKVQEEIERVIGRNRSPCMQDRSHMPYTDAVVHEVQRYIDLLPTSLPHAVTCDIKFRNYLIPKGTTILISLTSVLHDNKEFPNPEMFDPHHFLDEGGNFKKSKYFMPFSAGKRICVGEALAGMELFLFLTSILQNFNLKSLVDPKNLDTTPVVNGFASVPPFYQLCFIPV", "assay": "Cytochrome P450 family 2 subfamily C member 9 (CYP2C9) small molecule antagonists: luciferase biochemical (cell-free) qHTS assay (AID 1645842; active means well fitted curve in the direction sought with a large enough effect in the repeat runs; an effect the other way counts as inactive or inconclusive; further: potency means the concentration at half of the fitted maximal effect; nearly all actives have a fitted effect of over 55% in size)", "settings": "P450-Glo CYP2C9 enzyme assay, luciferin luminescence; series mostly up to 57.4 µM", "procedure,_shortened": "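Luminescence, after 20 min with luciferin detection reagent, reflected CYP2C9 turnover during a 1 h NADPH-driven reaction at 37C. Enzyme-substrate mix contained 0.4% bovine serum albumin and was preincubated with compound 10 min at room temperature.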"}, "[4]": {"assay": "Primary qHTS for inhibitors of nuclear receptor binding SET domain protein 2 (NSD2) in an RCH-ACV wild type WT cells (2C) (AID 1645877); further: nearly all actives have a fitted effect of over 70% in size; further: potency means the concentration at half of the fitted maximal effect; on activity change, negative = cell killing: on the % scale 0 is the no-effect control and ±100 the full control effect", "settings": "RCH-ACV NSD2 WT (2C) viability, CellTiter-Glo, 72 h; series mostly up to 44.9 µM"}, "[5]": {"target": "Catechol O-methyltransferase (Homo sapiens) (UniProt P21964)", "sequence (P21964 whole entry, looked up)": "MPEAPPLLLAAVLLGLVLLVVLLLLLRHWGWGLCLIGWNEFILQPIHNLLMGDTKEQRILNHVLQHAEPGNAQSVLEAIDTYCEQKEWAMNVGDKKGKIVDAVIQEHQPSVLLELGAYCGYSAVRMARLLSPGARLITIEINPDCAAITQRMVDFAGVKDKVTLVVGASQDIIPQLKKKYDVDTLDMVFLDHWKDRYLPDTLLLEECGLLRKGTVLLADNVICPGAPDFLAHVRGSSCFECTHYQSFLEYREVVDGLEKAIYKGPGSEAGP", "assay": "Confirmatory Screen for Target Class Profiling of Small Molecule Inhibitors of Methyltransferases (AID 1745852; calls by dose curve)", "settings": "MTase-Glo luminescence, SAH detection, recombinant enzyme; measured here: COMT max response; stronger effect = lower value"}, "[6]": {"target": "Guanidinoacetate N-methyltransferase (Homo sapiens) (UniProt Q14353)", "assay": "Confirmatory Screen for Target Class Profiling of Small Molecule Inhibitors of Methyltransferases (AID 1745852); further: potency means the concentration at half of the fitted maximal effect; on activity change, negative = inhibition: on the % scale 0 is the no-effect control and ±100 the full control effect", "settings": "MTase-Glo luminescence, SAH detection, recombinant enzyme; activity change, negative = inhibition: at 57.3 µM (top of the series) unless noted; series mostly up to 57.3 µM"}, "[7]": {"target": "Nicotinamide N-methyltransferase (Homo sapiens) (UniProt P40261)", "sequence (P40261 whole entry, looked up)": "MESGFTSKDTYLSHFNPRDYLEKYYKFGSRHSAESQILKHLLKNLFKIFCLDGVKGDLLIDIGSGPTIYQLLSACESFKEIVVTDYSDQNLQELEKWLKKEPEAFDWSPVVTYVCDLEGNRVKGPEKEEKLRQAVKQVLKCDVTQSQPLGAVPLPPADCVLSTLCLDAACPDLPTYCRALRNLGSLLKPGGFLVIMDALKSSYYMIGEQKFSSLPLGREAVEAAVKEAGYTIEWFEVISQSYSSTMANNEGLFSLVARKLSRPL", "assay": "Confirmatory Screen for Target Class Profiling of Small Molecule Inhibitors of Methyltransferases (AID 1745852)", "settings": "MTase-Glo luminescence, SAH detection, recombinant enzyme; measured here: NNMT max response; stronger effect = lower value"}, "[8]": {"target": "Phenylethanolamine N-methyltransferase (Homo sapiens) (UniProt P11086)", "sequence (P11086 whole entry, looked up)": "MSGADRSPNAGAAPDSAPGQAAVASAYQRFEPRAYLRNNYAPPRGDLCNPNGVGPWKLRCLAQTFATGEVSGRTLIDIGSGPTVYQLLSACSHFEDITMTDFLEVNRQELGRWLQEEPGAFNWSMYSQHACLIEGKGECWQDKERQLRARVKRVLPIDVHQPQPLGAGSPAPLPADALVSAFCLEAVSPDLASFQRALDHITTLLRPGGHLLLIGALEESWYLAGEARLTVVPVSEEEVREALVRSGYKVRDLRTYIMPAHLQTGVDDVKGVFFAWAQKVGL", "assay": "Confirmatory Screen for Target Class Profiling of Small Molecule Inhibitors of Methyltransferases (AID 1745852)", "settings": "MTase-Glo luminescence, SAH detection, recombinant enzyme; measured here: PNMT max response; stronger effect = lower value"}, "Papain (Carica papaya)": {"target": "Papain (Carica papaya) (UniProt P00784)", "sequence (P00784 whole entry, looked up)": "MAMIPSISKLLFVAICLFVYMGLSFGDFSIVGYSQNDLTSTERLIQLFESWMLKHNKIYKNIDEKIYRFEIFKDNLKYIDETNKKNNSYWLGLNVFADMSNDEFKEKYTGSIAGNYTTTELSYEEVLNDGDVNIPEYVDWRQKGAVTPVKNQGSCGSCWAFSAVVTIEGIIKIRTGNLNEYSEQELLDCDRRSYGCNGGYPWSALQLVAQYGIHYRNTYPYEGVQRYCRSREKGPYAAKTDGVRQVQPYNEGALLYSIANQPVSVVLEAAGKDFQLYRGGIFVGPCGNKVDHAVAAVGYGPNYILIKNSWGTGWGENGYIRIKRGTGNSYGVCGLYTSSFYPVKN", "assay": "Primary qHTS assay for inhibitors of the protease papain (AID 1645873); further: on the % scale 0 is the no-effect control and ±100 the full control effect", "settings": "papain Z-FR-AMC cleavage, AMC fluorescence; series mostly up to 49.8 µM"}}, "note": "Where “and” joins values, the source holds several entries; their conditions need not be identical. Identical values can stand only once. Inconclusive results are not listed. Calls of active or inactive are those of the source. Unless noted, the call rests on the fitted dose curve; in most records, active means well fitted curve in the direction sought with a large enough effect; inconclusive means small, poorly fitted or top-dose-only effect, or another doubt; inactive means no such curve, though single readings can be large; an effect the other way counts as inactive or inconclusive. *1 amine or outer side, *2 acyl side, *3 side chain or, on linkers, in order; H or OH if unused. Where a SMILES comes first, the peptide text is derived from it. Bridges are numbered along the chain shown (N, C = ends). [ ]: non-standard residue; d: D form. The star is where a group is joined. pTerphenylCO(4''-OnC5H11) = CCCCCOc1ccc(-c2ccc(-c3ccc(C(=O)*)cc3)cc2)cc1; Orn(4R-OH,5R-OH) = O=C([C@H](C[C@@H](O)[C@@H](O)N[*:3])N[*:1])[*:2]; hTyr(3S-OH,4S-OH) = N[C@H](C(=O)O)[C@H](O)[C@@H](O)c1ccc(O)cc1; Pro(3S-OH,4S-Me) = C[C@H]1CN[C@H](C(=O)O)[C@H]1O; Hyp = O=C(O)[C@@H]1C[C@@H](O)CN1", "data": [{"smiles": "CCCCCOc1ccc(-c2ccc(-c3ccc(C(=O)N[C@H]4C[C@@H](O)[C@@H](O)NC(=O)[C@@H]5[C@@H](O)[C@@H](C)CN5C(=O)[C@H]([C@@H](C)O)NC(=O)[C@H]([C@H](O)[C@@H](O)c5ccc(O)cc5)NC(=O)[C@@H]5C[C@@H](O)CN5C(=O)[C@H]([C@@H](C)O)NC4=O)cc3)cc2)cc1", "note": "({pTerphenylCO(4''-OnC5H11)}-[Orn(4R-OH,5R-OH)]T[Hyp][hTyr(3S-OH,4S-OH)]T[Pro(3S-OH,4S-Me)]; lactam 1-C)", "values": [{"measurement": "Potency", "setting": "[1]", "value": "inactive"}, {"measurement": "Potency", "setting": "[2]", "value": "inactive"}]}, {"smiles": "S=C(c1ccc(-c2ccc(Cl)c(Cl)c2)o1)N1CCCCC1", "values": [{"measurement": "Potency", "setting": "[3]", "value": "3.38 µM (active)"}, {"measurement": "Potency", "setting": "[4]", "value": "inactive"}]}, {"smiles": "O=C1COC2(CCN(S(=O)(=O)c3ccc(-c4ccc5cccnc5c4)cc3)CC2)CN1C1CC1", "values": [{"measurement": "Potency", "setting": "[2]", "value": "inactive"}]}, {"smiles": "NC(=O)c1cccc2[nH]c(-c3ccc(C4CCCN4)cc3F)nc12", "note": "(stereo not given)", "values": [{"measurement": "Potency", "setting": "[3]", "value": "10.7 µM (active)"}, {"measurement": "Potency", "setting": "[4]", "value": "18.3 µM (active)"}]}, {"smiles": "CCCC(=O)C1(c2ccccc2)CCN(C(=O)[C@@H](Cc2ccc(OC)cc2)NC(=O)[C@@H](N)Cc2cncn2C)CC1", "values": [{"measurement": "Potency", "setting": "[3]", "value": "19 µM (active)"}, {"measurement": "Potency", "setting": "[4]", "value": "18.3 µM (active)"}]}, {"smiles": "COc1c(C(C)C)c(O)c(O)c2c1C(OC)[C@H]1OC(=O)[C@@]23CCCC(C)(C)[C@H]13", "note": "(stereo not given in full)", "values": [{"measurement": "Potency", "setting": "[1]", "value": "inactive"}]}, {"smiles": "C=CC(C)(O)CC/C=C(/C)COC(=O)C(C)C1CCC(C)(C=C)O1", "note": "(stereo not given)", "values": [{"measurement": "Potency", "setting": "[2]", "value": "inactive"}]}, {"smiles": "CN(C)CCCn1cc(C2=C(c3c[nH]c4ccccc34)C(=O)NC2=O)c2ccccc21", "values": [{"measurement": "Potency", "setting": "[1]", "value": "39.8 µM (active)"}, {"measurement": "Potency", "setting": "[2]", "value": "5.78 µM (active)"}, {"measurement": "Potency", "setting": "[4]", "value": "3.25 µM (active)"}, {"measurement": "activity", "setting": "[5]", "value": -45.6, "unit": "%"}, {"measurement": "Potency", "setting": "[6]", "value": "27.1 µM (active)"}, {"measurement": "activity", "setting": "[7]", "value": -41.3, "unit": "%"}, {"measurement": "activity", "setting": "[8]", "value": -44.4, "unit": "%"}]}, {"smiles": "CC(C)(C)c1ccc(C(=O)Nc2cc(Cl)c(Br)cc2C(=O)O)cc1", "values": [{"measurement": "Potency", "setting": "[3]", "value": "16.9 µM (active)"}, {"measurement": "Potency", "setting": "[4]", "value": "11.5 µM (active)"}, {"measurement": "activity", "setting": "[5]", "value": -14, "unit": "%"}, {"measurement": "activity change, negative = inhibition", "setting": "[6]", "value": -8.07, "unit": "%"}, {"measurement": "activity", "setting": "[7]", "value": -40.5, "unit": "%"}, {"measurement": "activity", "setting": "[8]", "value": -22, "unit": "%"}]}, {"smiles": "CC(C)c1cc(-c2ccc(F)c3ccccc23)nc(N)n1", "values": [{"measurement": "Potency", "setting": "[3]", "value": "4.25 µM (active)"}, {"measurement": "Potency", "setting": "[4]", "value": "inactive"}]}, {"smiles": "CCOc1ccc(Cc2nc(-c3c(C)nc4ccccn34)cs2)cc1", "values": [{"measurement": "Potency", "setting": "[1]", "value": "inactive"}, {"measurement": "Potency", "setting": "[2]", "value": "0.183 µM (active)"}, {"measurement": "Potency", "setting": "[4]", "value": "0.183 µM (active)"}]}, {"smiles": "NCCCC(=O)O", "values": [{"measurement": "outcome", "setting": "Papain (Carica papaya)", "value": "inactive"}]}, {"smiles": "CC[C@@H](C)Nc1cc(C(=O)NC2CC3CC[C@@H](C2)N3c2ccc(C(=O)C3CC3)cn2)c(C)cc1C(N)=O", "note": "(stereo not given in full)", "values": [{"measurement": "Potency", "setting": "[1]", "value": "inactive"}, {"measurement": "Potency", "setting": "[2]", "value": "0.0742 µM (active)"}, {"measurement": "Potency", "setting": "[4]", "value": "0.105 µM (active)"}]}, {"smiles": "O=C(Cc1c(F)cccc1F)Nc1cc(OCc2ccc(Cl)cc2)ccn1", "values": [{"measurement": "Potency", "setting": "[1]", "value": "inactive"}, {"measurement": "Potency", "setting": "[2]", "value": "18.3 µM (active)"}]}, {"smiles": "Cc1nc(NC(=O)N2CCCC2C(N)=O)sc1-c1ccnc(C(C)(C)C(F)(F)F)c1", "note": "(stereo not given)", "values": [{"measurement": "Potency", "setting": "[2]", "value": "2.35 µM (active)"}]}, {"smiles": "COc1cc(CCc2ccc(OCC=C(C)C)cc2)cc(OC)c1OC", "values": [{"measurement": "Potency", "setting": "[1]", "value": "inactive"}, {"measurement": "Potency", "setting": "[4]", "value": "inactive"}]}, {"smiles": "C=C[C@H](/C=C\\c1ccc(O)cc1)c1ccc(O)cc1", "values": [{"measurement": "Potency", "setting": "[2]", "value": "16.3 µM (active)"}]}, {"smiles": "CC(C)(C)C1CCN(C(=O)n2ncc(C(O)(c3ccccc3)c3ccccc3)n2)CC1", "values": [{"measurement": "Potency", "setting": "[2]", "value": "20.5 µM (active)"}]}, {"smiles": "Cc1cc(C(=O)Nc2cc(Oc3ccc4nc(NC(=O)C5CC5)cn4n3)ccc2C)n(C)n1", "values": [{"measurement": "Potency", "setting": "[2]", "value": "13.2 µM (active)"}, {"measurement": "Potency", "setting": "[4]", "value": "9.34 µM (active)"}]}, {"smiles": "C=CC(=O)N1CCCN(c2cc(NCCC(=O)O)nc(-c3ccccn3)n2)CC1", "values": [{"measurement": "Potency", "setting": "[2]", "value": "inactive"}, {"measurement": "Potency", "setting": "[4]", "value": "inactive"}]}, {"smiles": "C1=C/COCc2cc(ccc2OCCN2CCCC2)Nc2nccc(n2)-c2cccc(c2)COC/1", "values": [{"measurement": "Potency", "setting": "[2]", "value": "325 nM (active) and 417 nM (active)"}, {"measurement": "Potency", "setting": "[4]", "value": "258 nM (active) and 417 nM (active)"}]}, {"smiles": "O=C(c1c(F)ccc(NS(=O)(=O)N2CC[C@@H](F)C2)c1F)c1c[nH]c2ncc(-c3cnc(C4CC4)nc3)cc12", "values": [{"measurement": "Potency", "setting": "[2]", "value": "11.8 µM (active)"}, {"measurement": "Potency", "setting": "[4]", "value": "11.6 µM (active)"}]}, {"smiles": "CCC/C=C/C=C/C1CC(O)C2(O)C(=O)OCC12", "note": "(stereo not given)", "values": [{"measurement": "Potency", "setting": "[2]", "value": "inactive"}, {"measurement": "Potency", "setting": "[4]", "value": "inactive"}]}, {"smiles": "O=C1Nc2ccccc2-c2nc3ccccc3c(=O)n2-c2c(O)cccc21", "values": [{"measurement": "Potency", "setting": "[2]", "value": "inactive"}, {"measurement": "Potency", "setting": "[4]", "value": "inactive"}]}, {"smiles": "C/C=C(\\C)C(=O)O[C@H]1C=C(CO)C(=O)[C@H](OC(C)=O)[C@H]1C(C)C", "values": [{"measurement": "Potency", "setting": "[2]", "value": "2.84 µM (active)"}, {"measurement": "Potency", "setting": "[4]", "value": "2.84 µM (active)"}]}, {"smiles": "CC(=O)OC1CC(C)(C(=O)O)CC2C3=CC(=O)C4C5(C)CCC(OC6OC(C(=O)O)C(O)C(O)C6OC6OC(C(=O)O)C(O)C(O)C6O)C(C)(C)C5CCC4(C)C3(C)CCC12C", "note": "(stereo not given)", "values": [{"measurement": "activity change, negative = viability loss", "setting": "[2]", "value": "-3.77% [at 9.23 µM] (inactive)"}, {"measurement": "activity change, negative = cell killing", "setting": "[4]", "value": "-8.59% [at 9.23 µM] (inactive)"}]}, {"smiles": "C=CS(=O)(=O)NC1CCN(C(=O)CNc2cc(I)c(Cl)cc2OC)CC1", "values": [{"measurement": "Potency", "setting": "[2]", "value": "4.59 µM (active)"}, {"measurement": "Potency", "setting": "[4]", "value": "3.25 µM (active)"}]}, {"smiles": "CC1(CO)CC2C(O)C3=C(CC(C)(O)C2C1)C(=O)OC3", "note": "(stereo not given)", "values": [{"measurement": "Potency", "setting": "[2]", "value": "inactive"}, {"measurement": "Potency", "setting": "[4]", "value": "inactive"}]}]}
